# Data from ChEMBL document CHEMBL2218924, “A broad activity screen in support of a chemogenomic map for kinase signalling research and drug discovery” (Biochem J, 2013).
# How the values were obtained:
# [1] = biological target: T1, Testis-specific serine/threonine-protein kinase 2 (Homo sapiens) (UniProt Q96PF2); details: at 1 µM
# T1 sequence (whole entry): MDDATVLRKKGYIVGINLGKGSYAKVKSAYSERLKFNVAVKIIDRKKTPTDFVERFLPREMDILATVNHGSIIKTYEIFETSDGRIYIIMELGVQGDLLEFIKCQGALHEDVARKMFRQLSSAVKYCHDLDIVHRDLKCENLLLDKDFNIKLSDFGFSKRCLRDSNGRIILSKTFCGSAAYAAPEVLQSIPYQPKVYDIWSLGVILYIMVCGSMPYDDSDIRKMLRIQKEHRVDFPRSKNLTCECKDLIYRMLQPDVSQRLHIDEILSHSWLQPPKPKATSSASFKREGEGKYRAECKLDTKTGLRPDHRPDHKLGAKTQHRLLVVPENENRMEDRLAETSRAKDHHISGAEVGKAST
# [2] = biological target: T2, Tyrosine-protein kinase Mer (Homo sapiens) (UniProt Q12866); details: at 1 µM
# T2 sequence (whole entry): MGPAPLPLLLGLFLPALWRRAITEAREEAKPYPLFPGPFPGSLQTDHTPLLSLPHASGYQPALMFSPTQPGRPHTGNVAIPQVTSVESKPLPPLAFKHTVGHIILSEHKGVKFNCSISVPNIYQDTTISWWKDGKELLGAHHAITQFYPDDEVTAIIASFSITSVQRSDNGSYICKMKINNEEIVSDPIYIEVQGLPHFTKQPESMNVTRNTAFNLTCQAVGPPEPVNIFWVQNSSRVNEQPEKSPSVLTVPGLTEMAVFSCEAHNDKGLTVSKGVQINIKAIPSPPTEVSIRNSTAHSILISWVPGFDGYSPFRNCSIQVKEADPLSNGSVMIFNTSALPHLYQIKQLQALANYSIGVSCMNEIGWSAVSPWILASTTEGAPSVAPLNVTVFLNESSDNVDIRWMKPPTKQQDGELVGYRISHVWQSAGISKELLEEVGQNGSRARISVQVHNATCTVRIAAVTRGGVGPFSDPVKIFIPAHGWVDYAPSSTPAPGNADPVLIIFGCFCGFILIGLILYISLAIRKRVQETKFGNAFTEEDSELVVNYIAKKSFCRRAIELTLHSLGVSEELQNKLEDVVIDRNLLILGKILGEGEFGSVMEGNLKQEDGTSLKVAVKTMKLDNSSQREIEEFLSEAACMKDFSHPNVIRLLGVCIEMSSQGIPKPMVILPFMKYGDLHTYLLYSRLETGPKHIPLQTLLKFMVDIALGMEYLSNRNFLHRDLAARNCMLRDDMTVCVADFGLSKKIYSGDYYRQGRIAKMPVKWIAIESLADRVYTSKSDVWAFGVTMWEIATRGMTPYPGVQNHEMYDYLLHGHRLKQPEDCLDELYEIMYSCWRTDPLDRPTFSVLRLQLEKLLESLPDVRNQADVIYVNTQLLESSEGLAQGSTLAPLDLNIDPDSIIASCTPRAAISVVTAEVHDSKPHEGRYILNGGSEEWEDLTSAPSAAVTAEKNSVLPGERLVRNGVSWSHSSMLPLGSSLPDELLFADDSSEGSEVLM
# [3] = biological target: T2, Tyrosine-protein kinase Mer (Homo sapiens); details: at 10 µM
# [4] = biological target: Hepatocyte growth factor receptor (Homo sapiens) (UniProt P08581); details: at 10 µM
# Sequence of Hepatocyte growth factor receptor (Homo sapiens) (P08581 whole entry): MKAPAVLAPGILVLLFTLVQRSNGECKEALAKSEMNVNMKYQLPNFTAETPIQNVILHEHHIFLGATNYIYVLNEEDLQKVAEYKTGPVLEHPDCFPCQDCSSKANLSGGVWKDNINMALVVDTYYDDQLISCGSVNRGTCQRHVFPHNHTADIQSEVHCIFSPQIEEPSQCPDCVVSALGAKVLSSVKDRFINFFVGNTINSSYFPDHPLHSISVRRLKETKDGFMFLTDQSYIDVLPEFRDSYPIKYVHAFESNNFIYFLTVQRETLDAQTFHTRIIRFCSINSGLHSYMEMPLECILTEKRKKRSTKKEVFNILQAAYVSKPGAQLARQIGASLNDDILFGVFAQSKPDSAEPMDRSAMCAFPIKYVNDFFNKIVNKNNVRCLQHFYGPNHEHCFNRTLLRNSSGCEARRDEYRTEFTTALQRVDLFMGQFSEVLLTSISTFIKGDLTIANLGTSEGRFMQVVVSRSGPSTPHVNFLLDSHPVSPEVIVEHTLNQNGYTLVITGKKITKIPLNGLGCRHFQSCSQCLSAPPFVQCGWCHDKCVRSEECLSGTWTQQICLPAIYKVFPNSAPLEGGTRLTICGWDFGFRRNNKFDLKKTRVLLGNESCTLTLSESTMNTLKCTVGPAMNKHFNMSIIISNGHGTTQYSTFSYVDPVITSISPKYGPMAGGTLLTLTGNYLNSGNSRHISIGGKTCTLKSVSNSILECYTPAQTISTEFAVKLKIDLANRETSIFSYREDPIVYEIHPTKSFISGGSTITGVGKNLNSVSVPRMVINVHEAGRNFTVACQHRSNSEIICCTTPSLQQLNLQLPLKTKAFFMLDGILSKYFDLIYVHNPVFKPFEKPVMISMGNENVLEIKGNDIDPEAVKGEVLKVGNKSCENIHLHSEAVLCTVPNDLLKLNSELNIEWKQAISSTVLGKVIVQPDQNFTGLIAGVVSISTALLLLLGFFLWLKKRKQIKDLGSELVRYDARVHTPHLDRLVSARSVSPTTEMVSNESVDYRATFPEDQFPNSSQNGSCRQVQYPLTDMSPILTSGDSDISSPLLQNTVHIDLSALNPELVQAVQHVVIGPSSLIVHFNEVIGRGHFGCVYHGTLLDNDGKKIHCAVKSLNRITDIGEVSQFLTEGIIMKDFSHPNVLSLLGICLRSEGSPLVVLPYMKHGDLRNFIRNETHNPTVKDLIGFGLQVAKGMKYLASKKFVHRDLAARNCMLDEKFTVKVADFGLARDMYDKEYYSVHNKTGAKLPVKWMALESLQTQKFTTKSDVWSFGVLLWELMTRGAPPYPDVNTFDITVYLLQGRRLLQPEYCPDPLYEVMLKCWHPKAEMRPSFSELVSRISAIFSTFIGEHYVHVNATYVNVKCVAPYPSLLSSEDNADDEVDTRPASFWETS
# [5] = biological target: MAP kinase-interacting serine/threonine-protein kinase 2 (Homo sapiens) (UniProt Q9HBH9); details: at 1 µM
# Sequence of MAP kinase-interacting serine/threonine-protein kinase 2 (Homo sapiens) (Q9HBH9 whole entry, looked up): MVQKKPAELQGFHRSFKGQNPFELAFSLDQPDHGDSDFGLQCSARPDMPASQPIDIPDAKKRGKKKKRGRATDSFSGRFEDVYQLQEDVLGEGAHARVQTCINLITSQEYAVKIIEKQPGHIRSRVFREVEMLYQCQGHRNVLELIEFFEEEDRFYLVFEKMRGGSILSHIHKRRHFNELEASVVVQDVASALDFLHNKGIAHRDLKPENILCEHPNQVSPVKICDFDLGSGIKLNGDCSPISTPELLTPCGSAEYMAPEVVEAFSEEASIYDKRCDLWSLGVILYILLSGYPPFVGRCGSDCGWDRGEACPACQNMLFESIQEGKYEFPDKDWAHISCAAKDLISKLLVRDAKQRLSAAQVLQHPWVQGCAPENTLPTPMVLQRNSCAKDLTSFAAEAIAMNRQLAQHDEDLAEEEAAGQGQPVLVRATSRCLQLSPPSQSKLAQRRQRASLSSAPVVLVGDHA
# [6] = biological target: MAP kinase-interacting serine/threonine-protein kinase 2 (Homo sapiens) (UniProt Q9HBH9); details: at 10 µM
# [7] = biological target: T3, Muscle, skeletal receptor tyrosine-protein kinase (Homo sapiens) (UniProt O15146); details: at 1 µM
# T3 sequence (whole entry): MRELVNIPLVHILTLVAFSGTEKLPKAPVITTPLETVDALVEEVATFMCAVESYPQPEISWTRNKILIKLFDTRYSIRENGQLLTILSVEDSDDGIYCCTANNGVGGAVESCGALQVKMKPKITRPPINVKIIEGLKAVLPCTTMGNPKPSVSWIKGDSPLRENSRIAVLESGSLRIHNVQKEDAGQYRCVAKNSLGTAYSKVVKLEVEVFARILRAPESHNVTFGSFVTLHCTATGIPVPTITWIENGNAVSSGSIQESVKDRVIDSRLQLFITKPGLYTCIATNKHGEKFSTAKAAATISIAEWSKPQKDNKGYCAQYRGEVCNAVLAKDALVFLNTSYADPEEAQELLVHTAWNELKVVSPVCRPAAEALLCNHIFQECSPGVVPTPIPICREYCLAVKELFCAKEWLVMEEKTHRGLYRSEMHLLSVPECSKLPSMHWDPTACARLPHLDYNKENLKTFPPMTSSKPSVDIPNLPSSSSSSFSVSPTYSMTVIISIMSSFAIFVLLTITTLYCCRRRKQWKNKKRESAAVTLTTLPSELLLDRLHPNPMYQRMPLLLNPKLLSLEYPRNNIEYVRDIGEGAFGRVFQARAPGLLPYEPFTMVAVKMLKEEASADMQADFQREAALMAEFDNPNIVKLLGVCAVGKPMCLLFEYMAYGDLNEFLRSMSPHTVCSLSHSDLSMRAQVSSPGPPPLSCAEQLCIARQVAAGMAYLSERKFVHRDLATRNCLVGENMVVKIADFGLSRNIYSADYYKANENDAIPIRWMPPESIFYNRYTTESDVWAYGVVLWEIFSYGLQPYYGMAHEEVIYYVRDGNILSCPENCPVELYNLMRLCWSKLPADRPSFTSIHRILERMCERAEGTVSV
# [8] = biological target: T3, Muscle, skeletal receptor tyrosine-protein kinase (Homo sapiens); details: at 10 µM
# [9] = biological target: T4, Serine/threonine-protein kinase Nek11 (Homo sapiens) (UniProt Q8NG66); details: at 1 µM
# T4 sequence (whole entry): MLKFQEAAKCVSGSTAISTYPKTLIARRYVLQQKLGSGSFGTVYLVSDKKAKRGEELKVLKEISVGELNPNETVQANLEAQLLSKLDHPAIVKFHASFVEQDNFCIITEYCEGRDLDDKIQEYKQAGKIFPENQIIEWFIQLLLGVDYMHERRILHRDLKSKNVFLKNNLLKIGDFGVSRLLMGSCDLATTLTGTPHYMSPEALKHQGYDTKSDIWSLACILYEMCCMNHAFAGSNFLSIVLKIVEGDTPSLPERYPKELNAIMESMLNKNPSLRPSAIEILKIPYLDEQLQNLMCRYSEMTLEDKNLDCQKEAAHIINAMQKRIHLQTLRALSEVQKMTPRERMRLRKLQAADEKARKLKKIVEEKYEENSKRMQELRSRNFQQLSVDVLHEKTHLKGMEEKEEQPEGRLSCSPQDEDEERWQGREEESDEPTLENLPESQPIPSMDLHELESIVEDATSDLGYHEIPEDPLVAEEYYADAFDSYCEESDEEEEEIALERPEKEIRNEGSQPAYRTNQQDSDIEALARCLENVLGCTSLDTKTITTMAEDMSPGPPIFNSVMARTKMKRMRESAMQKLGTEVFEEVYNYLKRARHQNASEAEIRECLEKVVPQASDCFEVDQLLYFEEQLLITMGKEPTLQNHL
# [10] = biological target: T4, Serine/threonine-protein kinase Nek11 (Homo sapiens); details: at 10 µM
# [11] = biological target: T5, Serine/threonine-protein kinase Nek2 (Homo sapiens) (UniProt P51955); details: at 1 µM
# T5 sequence (whole entry): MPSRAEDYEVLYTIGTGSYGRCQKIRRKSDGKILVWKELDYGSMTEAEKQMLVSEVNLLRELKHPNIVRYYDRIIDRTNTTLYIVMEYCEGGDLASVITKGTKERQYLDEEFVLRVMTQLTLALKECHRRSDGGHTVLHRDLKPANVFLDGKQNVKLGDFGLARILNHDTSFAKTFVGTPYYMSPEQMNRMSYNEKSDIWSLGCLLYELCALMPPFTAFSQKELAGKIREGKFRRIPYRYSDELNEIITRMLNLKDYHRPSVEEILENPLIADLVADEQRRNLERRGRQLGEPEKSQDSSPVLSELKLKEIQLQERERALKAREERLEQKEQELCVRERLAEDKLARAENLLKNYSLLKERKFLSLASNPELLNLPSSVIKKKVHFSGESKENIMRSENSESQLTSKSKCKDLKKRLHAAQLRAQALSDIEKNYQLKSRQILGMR
# [12] = biological target: T5, Serine/threonine-protein kinase Nek2 (Homo sapiens); details: at 10 µM
# [13] = biological target: T6, Serine/threonine-protein kinase Nek3 (Homo sapiens) (UniProt P51956); details: at 1 µM
# T6 sequence (whole entry): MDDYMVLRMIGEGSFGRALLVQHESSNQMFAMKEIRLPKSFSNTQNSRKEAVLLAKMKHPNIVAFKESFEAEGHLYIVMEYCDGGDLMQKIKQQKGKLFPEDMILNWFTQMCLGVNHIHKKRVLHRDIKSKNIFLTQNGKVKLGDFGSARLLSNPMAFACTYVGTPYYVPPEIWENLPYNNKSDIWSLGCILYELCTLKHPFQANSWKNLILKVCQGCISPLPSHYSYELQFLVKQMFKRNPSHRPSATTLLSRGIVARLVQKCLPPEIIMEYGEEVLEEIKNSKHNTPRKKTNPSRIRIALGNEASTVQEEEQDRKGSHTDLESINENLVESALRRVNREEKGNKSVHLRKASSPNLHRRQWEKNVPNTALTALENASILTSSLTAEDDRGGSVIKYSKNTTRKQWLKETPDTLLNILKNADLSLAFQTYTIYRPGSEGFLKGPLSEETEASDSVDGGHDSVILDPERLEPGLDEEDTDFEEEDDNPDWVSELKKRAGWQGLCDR
# [14] = biological target: T6, Serine/threonine-protein kinase Nek3 (Homo sapiens); details: at 10 µM
# [15] = biological target: Serine/threonine-protein kinase tousled-like 2 (Homo sapiens) (UniProt Q86UE8); details: at 1 µM
# Sequence of Serine/threonine-protein kinase tousled-like 2 (Homo sapiens) (Q86UE8 whole entry, looked up): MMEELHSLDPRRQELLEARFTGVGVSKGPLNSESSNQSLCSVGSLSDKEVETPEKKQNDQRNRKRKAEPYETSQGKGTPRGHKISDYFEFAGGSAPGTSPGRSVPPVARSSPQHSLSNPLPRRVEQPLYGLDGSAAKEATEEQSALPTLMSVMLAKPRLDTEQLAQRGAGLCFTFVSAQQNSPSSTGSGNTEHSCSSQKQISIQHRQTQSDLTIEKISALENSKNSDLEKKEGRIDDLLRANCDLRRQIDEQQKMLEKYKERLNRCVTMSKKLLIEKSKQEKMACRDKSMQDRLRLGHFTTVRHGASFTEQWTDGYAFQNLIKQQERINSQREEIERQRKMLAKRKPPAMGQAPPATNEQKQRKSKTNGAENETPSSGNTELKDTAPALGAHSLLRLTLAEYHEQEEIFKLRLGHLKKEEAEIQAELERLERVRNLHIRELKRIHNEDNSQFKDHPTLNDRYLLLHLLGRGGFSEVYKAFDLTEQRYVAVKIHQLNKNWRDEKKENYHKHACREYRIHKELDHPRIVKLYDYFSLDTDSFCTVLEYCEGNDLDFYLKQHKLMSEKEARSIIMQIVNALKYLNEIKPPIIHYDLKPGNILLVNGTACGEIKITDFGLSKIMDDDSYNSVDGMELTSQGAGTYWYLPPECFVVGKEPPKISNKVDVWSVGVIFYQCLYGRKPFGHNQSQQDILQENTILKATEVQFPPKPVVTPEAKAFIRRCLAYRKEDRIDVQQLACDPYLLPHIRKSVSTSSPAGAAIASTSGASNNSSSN
# [16] = biological target: Serine/threonine-protein kinase tousled-like 2 (Homo sapiens) (UniProt Q86UE8); details: at 10 µM
# [17] = biological target: T7, Testis-specific serine/threonine-protein kinase 1 (Homo sapiens) (UniProt Q9BXA7); details: at 1 µM
# T7 sequence (whole entry): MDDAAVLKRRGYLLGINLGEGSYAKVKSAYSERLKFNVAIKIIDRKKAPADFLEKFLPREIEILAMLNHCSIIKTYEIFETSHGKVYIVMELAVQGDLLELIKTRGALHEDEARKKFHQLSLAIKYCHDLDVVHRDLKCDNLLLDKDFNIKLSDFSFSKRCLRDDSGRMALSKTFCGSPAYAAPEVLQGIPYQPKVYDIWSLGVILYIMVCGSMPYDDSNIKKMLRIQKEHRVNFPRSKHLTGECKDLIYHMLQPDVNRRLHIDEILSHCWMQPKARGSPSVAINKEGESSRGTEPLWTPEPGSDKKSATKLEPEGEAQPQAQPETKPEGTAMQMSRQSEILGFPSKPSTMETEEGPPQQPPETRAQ
# [18] = biological target: T7, Testis-specific serine/threonine-protein kinase 1 (Homo sapiens); details: at 10 µM
# [19] = biological target: T1, Testis-specific serine/threonine-protein kinase 2 (Homo sapiens); details: at 10 µM
# [20] = biological target: Hepatocyte growth factor receptor (Homo sapiens) (UniProt P08581); details: at 1 µM
structure (smiles),measurement,setting,value
Cc1ccc(NC2=CC(=O)c3sc(C)nc3C2=O)cc1,residual activity,[1],93%
O=C1NC(=O)c2c1c1c3ccccc3[nH]c1c1[nH]c3cc(Br)ccc3c21,residual activity,[1],102%
Cn1cc(/C=C2\C(=O)Nc3ccc(S(N)(=O)=O)cc32)c2ccccc21,residual activity,[1],72%
CCn1cnc2c(Nc3cccc(Cl)c3)nc(N[C@@H]3CCCC[C@@H]3N)nc21,residual activity,[2],8%
same,residual activity,[3],-1%
same,residual activity,[4],72%
same,residual activity,[5],97%
same,residual activity,[6],70%
same,residual activity,[7],61%
same,residual activity,[8],13%
same,residual activity,[9],68%
same,residual activity,[10],55%
same,residual activity,[11],98%
same,residual activity,[12],55%
same,residual activity,[13],75%
same,residual activity,[14],81%
same,residual activity,[15],31%
same,residual activity,[16],4%
same,residual activity,[17],79%
same,residual activity,[18],40%
same,residual activity,[1],90%
same,residual activity,[19],58%
Nc1nc(Nc2ccc(S(N)(=O)=O)cc2)nn1C(=O)c1c(F)cccc1F,residual activity,[1],103%
N#Cc1cnc2cnc(NCc3cccnc3)cc2c1Nc1ccc(F)c(Cl)c1,residual activity,[1],14%
CCc1nc(-c2ccc(OC)cc2)[nH]c1-c1ccncc1,residual activity,[5],105%
same,residual activity,[6],59%
same,residual activity,[7],117%
same,residual activity,[8],76%
same,residual activity,[9],62%
same,residual activity,[10],72%
same,residual activity,[11],112%
same,residual activity,[12],105%
same,residual activity,[14],106%
same,residual activity,[15],107%
same,residual activity,[16],100%
same,residual activity,[17],113%
Cc1cc2ncc(-c3ccccc3)nc2cc1C,residual activity,[1],91%
O=c1cc(-c2cccc3c2Sc2ccccc2S3)oc(N2CCOCC2)c1,residual activity,[1],112%
c1cc(-c2cnn3cc(-c4ccc(OCCN5CCCCC5)cc4)cnc23)ccn1,residual activity,[2],33%
same,residual activity,[3],3%
same,residual activity,[5],56%
same,residual activity,[6],24%
same,residual activity,[7],18%
same,residual activity,[8],1%
same,residual activity,[12],86%
same,residual activity,[16],74%
same,residual activity,[17],76%
same,residual activity,[18],45%
COC(=O)[C@@]1(O)C[C@H]2O[C@]1(C)n1c3ccccc3c3c4c(c5c6ccccc6n2c5c31)C(=O)NC4,residual activity,[2],2%
same,residual activity,[3],0%
same,residual activity,[20],6%
same,residual activity,[4],13%
same,residual activity,[5],0%
same,residual activity,[6],0%
same,residual activity,[7],18%
same,residual activity,[8],2%
same,residual activity,[9],34%
same,residual activity,[10],9%
same,residual activity,[11],75%
same,residual activity,[12],29%
same,residual activity,[13],65%
same,residual activity,[14],53%
same,residual activity,[15],1%
same,residual activity,[16],0%
same,residual activity,[17],-1%
same,residual activity,[18],0%
same,residual activity,[1],8%
same,residual activity,[19],0%
